Assay results: PubChem BioAssay (NCI)
Compounds without any hit were thinned out: in the full panel of roughly 83,000, 20% have a hit.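 Negative percent growth values reflect cell death: -40 means 40% of the cells present at the start died, and -100 means all died.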 Unmarked numbers belong to inactive results. Activity calls are given as the source filed them. Rule for the calls: active = growth percent below 10; inactive = the rest.

Assays:
Experiment in all cases: NCI-60 one-dose screen, 48 h (100 = growth as untreated, 0 = no growth, -100 = all killed)
Conditions in all cases: 10 µM unless noted
[1] = system: T-47D breast
[2] = system: BT-549 breast
[3] = system: MDA-MB-435 melanoma
[4] = system: SW-620 colon
[5] = system: MCF7 breast
[6] = system: HCT-116 colon
[7] = system: HCC-2998 colon
[8] = system: KM12 colon

| Compound | growth [1] | growth [2] | growth [3] | growth [4] | growth [5] | growth [6] | growth [7] | growth [8] |
| --- | --- | --- | --- | --- | --- | --- | --- | --- |
| O=C1c2c(c3c4cccc(F)c4[nH]c3c3ccc4ccccc4c23)C(=O)N1O | 19.6% | 52.7% | 60.7% | 31.2% | 19.4% | 16.9% | 76.3% | 25.4% |
| C=C1C(=O)O[C@H]2[C@H]1CC/C(COC(=O)NCc1c[nH]c3ccc(Br)cc13)=C\CC[C@@]1(C)O[C@@H]21 | -68% (active) | -52.3% (active) | -56.5% (active) | -71.3% (active) | 16.6% | -83.1% (active) | 53.3% | 19.5% |
| COc1cc(NC(C)CCCNC(=O)CCC(=O)NCCCNCCCCCCCCCCNCCCNC(=O)CCC(=O)NCCCC(C)Nc2cc(OC)cc3cccnc23)c2ncccc2c1 (stereo not given) | 28.5% [8 µM] | 95.5% [8 µM] | 75.8% [8 µM] | 73.4% [8 µM] | 24.3% [8 µM] | 69.4% [8 µM] | 79.8% [8 µM] | 89.2% [8 µM] |
| CCCN1[C@@H]2CC[C@H]1/C(=C\c1ccc(OC)c(OC)c1)C(=O)/C2=C/c1ccc(OC)c(OC)c1 | 25.1% | 51.8% | 39.6% | 43% | 30.2% | 22.1% | 86.7% | 54.6% |
| C=C(C)[C@@H]1CC[C@]2(C(=O)N3CCN(C)CC3)CC[C@]3(C)[C@H](CC[C@@H]4[C@@]5(C)CC[C@H](O)C(C)(C)[C@@H]5CC[C@]43C)[C@@H]12 | -73.8% (active) | -51.8% (active) | -82.1% (active) | -74.8% (active) | -79.6% (active) | -98.3% (active) | -85.3% (active) | -80.7% (active) |
| CCNC(=O)Oc1ccc(/C(=C(\C)c2ccccc2)c2ccc(OCCN(CC)CC)cc2)cc1 | 46.3% | 76.1% | 71% | 82.6% | 28.8% | 55.7% | 91.5% | 72.1% |
| Cn1c2ccccc2c2c3c(c4c5ccccc5n(C)c4c21)C(=O)OC3 | 95.2% | 97.2% | 103% | 88% | 92.1% | 93.8% | 99.7% | 97.2% |
| Cc1cccc(-c2cn3ccnc3c(-c3ccc4ncn(Cc5ccccc5)c4c3)n2)c1 | 13.9% | 101% | 99.1% | 100% | 77.8% | 63.3% | 111% | 78% |
| N#Cc1cc(-c2nc3ccccc3s2)c(=O)n(NS(=O)(=O)c2ccccc2)c1N | 94.5% | 98.2% | 102% | 100% | 105% | 109% | 116% | 103% |
| O=C(CSc1nc2ccccc2[nH]1)NCc1ccccc1 | 92% | 105% | 95.8% | 99.2% | 95.5% | 107% | 102% | 105% |
| O=C(Nc1cccc(C(=O)N2CCc3ccc(Cl)cc32)c1)c1ccco1 | 33.6% | 37.2% | -2.72% (active) | 29.8% | 21.6% | 18.9% | 68% | 33.6% |
| COc1cc(C2C3CC4CCCC[C@H]4N3[C@@]3(C(=O)Nc4cc(Cl)ccc43)C2C(=O)c2nc3ccccc3[nH]2)cc(OC)c1OC (stereo not given in full) | 36.3% | 76% | 53.1% | 60.5% | 30.4% | 34.7% | 69.9% | 60.6% |
| c1ccc2cc(Cn3c(-c4cccc5ccccc45)[n+](Cc4ccc5ccccc5c4)c4c5ccccc5c5ccccc5c43)ccc2c1 | -70.8% (active) | -70.5% (active) | -83.7% (active) | -78.2% (active) | -64.7% (active) | -73.5% (active) | -84.7% (active) | -82.2% (active) |
| CCCCCN1C=C/C(=C\C(=O)N(C)c2ccccc2Br)c2ccccc21 | 77.3% | 116% | 99.4% | 97% | 94.3% | 87.2% | 102% | 98.4% |
| COc1cc(CC(=O)n2ncc3ccc(N)cc32)cc(OC)c1OC | 76.2% | 91.3% | 65.3% | 104% | 87.5% | 97.3% | 105% | 82.6% |
| O=S(=O)(NCCNc1nccc(-c2c(-c3cccc(O)c3)nc3occn23)n1)c1cccc(F)c1 | 73.7% | 104% | 34.3% | 115% | 57% | 70.4% | 129% | 88.2% |
| COCCCN1CC(O)=C(c2nc(-c3ccc(C)cc3)cs2)C1=N | 97.5% | 103% | 105% | 104% | 360% | 90.3% | 112% | 120% |
| COc1cc(NC(=O)CSc2nc3ccc(C)cc3c(=O)n2Cc2ccccc2)cc(OC)c1OC | 22.8% | 53.3% | 67.3% | 81.3% | 71% | 43.4% | 76% | 57.9% |
| Cc1ccc(C(=O)/C(=C\c2ccc([N+](=O)[O-])cc2)S(=O)Cc2ccc(F)cc2)cc1 (stereo not given) | -26.6% (active) | -0.818% (active) | 45.5% | -27.7% (active) | 7.88% (active) | -70.7% (active) | 22.8% | 19.4% |
| CN(C)c1ccc(C2C(C#N)=C(/N=C/c3ccccc3)Oc3c2ccc2ccccc32)cc1 (stereo not given) | 83.1% | 69.6% | 4.53% (active) | 41% | 54.3% | 56.5% | 104% | 58.8% |
| CC(C)(C)CC(C)(C)n1nnnc1C(NC12CC3CC(CC(C3)C1)C2)c1ccccc1 (stereo not given) | 73.5% | 93.2% | 98.3% | 98.9% | 88.9% | 66.8% | 104% | 101% |
| O=Cc1ccc(-c2cn3ccnc3c(-c3ccc4ncn(Cc5ccccc5)c4c3)n2)cc1 | 1.99% (active) | 66.2% | 87% | 95.8% | 52.2% | 7.44% (active) | 105% | 96.3% |
| O=C(N/N=C/c1ccc(Oc2ccccc2)cc1)c1cnn2c1NC(c1ccccc1)C2 (stereo not given) | 43% | 81.1% | 4.46% (active) | 42.1% | 17.7% | 32.2% | 71.8% | 44.7% |
| NS(=O)(=O)c1ccc(CCN2C(=O)C3C(C2=O)C2(Cl)C(Cl)=C(Cl)C3(Cl)C2(Cl)Cl)cc1 (stereo not given) | 94.4% | 94.8% | 108% | 105% | 92.5% | 94% | 93.8% | 105% |
| c1ccc2c(-c3c[nH]c4ccccc34)c3c(cc2c1)[nH]c1ccccc13 | 33.8% | 67.4% | -3.69% (active) | 42.6% | 30.9% | 46.9% | 82.8% | 35.7% |
| OC(c1cccc(C(F)(F)F)c1)c1cnccc1NC1CCCCC1 (stereo not given) | 49.1% | 93.5% | 86.6% | 77.6% | 71.4% | 51.1% | -11.3% (active) | 80.8% |
| O=C(Nc1ccccc1C(=O)N/N=C(\c1ccccc1)c1ccccn1)c1ccc(F)cc1 | 12.7% | 16.1% | 29.5% | 30.2% | 12.7% | 17% | 32.5% | 26.6% |
| Fc1ccc2c(-c3cncn3CCc3ccccc3)c[nH]c2c1 | 74.4% | 105% | 93.2% | 90.8% | 86.6% | 75.7% | 102% | 97.9% |
| CCNc1nc2cc(Nc3ccnc4cc(Cl)ccc34)ccc2o1 | 66.4% | 81.4% | 9.8% (active) | 54.9% | 40.8% | 42.3% | 68.7% | 38% |
| COc1cccc(C(=O)NNc2nc(Cl)nc(N3CCN(C(c4ccccc4)c4ccccc4)CC3)n2)c1 | 83.3% | 81.6% | 97.2% | 33.9% | 88% | 39.2% | 64% | 90.2% |
